Among all 340,000 compounds or so, about 20 (0.006%) were called active. Calls come from the whole dose curve; as a rule, active = well fitted inhibition curve with a large enough effect; inconclusive = small, poorly fitted or top-dose-only effect; inactive = no such curve, though single readings can be large or run the other way. What follows is part of a selection rich in actives, with near analogues and random picks from the rest.
The compounds below were run against Sphingomyelin phosphodiesterase (Homo sapiens) (UniProt P17405) (assay: Inhibitors of Secretory Acid Sphingomyelinase (S-ASM): qHTS). Conditions: placental ASM, HMU-PC fluorogenic substrate, 60 min; series mostly up to 57.5 µM.
Excerpt: Atherosclerosis is the underlying process for cardiovascular disease and thus is a major contributor to disease burden in the population. […] Thus, selective small molecule inhibitors of S-ASM should block LDL modification and reduce aortic LDL retention and may serve as new agents for the treatment of atherosclerosis. In a collaboration between National Heart, Lung, and Blood Institute and the NCGC a high-throughput amenable screen was developed to identify potent and selective small molecule inhibitors of S-ASM. This enzymatic, fluorescent screen uses an ASM enzyme preparation derived from human placenta and was tested against the NIH Molecular Libraries Small Molecule Repository (MLSMR). NIH Chemical Genomics Center [NCGC] NIH Molecular Libraries Probe Centers Network [MLPCN] MLPCN Grant: MH093173-01 Assay Submitter (PI): Alan Remaley, National Heart, Lung, and Blood Institute and Wei Zhen, NIH Chemical Genomics Center
Two microliters of ASM enzyme (1:150 dilution from stock) are dispensed in 1536-well plate. 23 nL of compound and control are pinned into assay plate using the Kalypsys pintool. The plates are then incubated for 10 minutes at ambient room temperature. Then, 2 uL of the flurogenic substrate, HMU-PC0, (9 uM final) are added to the plate. An incubation for 60 minutes takes place at 37 masculineC. After that, 4 uL of stop solution is added to raise the pH to 10 to end the kinetic reaction. Plate is read on ViewLux, with detection set at Ex = 386 (10) nm and Em = 447 (10) nm.
Potency is the fitted concentration of half-maximal effect.

Chain of Sphingomyelin phosphodiesterase (Homo sapiens) (P17405 47-631 limits assumed): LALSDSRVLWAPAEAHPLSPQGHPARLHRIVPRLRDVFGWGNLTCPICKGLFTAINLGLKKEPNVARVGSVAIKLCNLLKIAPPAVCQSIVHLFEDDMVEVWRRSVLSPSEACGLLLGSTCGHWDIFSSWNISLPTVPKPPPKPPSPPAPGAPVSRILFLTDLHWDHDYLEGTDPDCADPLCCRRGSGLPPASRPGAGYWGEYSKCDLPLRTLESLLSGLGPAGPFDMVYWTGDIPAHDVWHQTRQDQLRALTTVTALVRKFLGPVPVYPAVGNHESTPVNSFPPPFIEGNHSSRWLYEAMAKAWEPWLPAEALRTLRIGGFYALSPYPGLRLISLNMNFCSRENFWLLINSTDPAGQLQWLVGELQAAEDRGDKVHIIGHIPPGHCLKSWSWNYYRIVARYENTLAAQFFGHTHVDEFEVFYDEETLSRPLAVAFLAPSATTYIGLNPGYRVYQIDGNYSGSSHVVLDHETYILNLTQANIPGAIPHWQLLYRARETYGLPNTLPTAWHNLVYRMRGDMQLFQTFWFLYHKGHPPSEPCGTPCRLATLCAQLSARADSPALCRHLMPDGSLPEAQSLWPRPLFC

Potency, active:
COc1cc(/C=C2\SC(=S)N(Nc3ncc(C(F)(F)F)cc3Cl)C2=O)cc(OC)c1OC 28.2 µM

Potency, inactive:
COc1cccc(-n2c(=S)sc3c(=O)n(-c4ccccc4C)c(SCC(=O)O)nc32)c1
CCOC(=O)c1ccccc1NC(=S)N1CCC(C(N)=O)CC1
COc1ccc(NC(=O)NN2CCN(C)CC2)c(OC)c1
COc1cc(OC)cc(C(=O)Nc2nnc(SCC(=O)NCC3CCCO3)s2)c1 (centres undefined)
CCOc1ccc(-c2nc(C)sc2CC(=O)O)cc1
COc1cccc(N(C(=O)c2ccn[nH]2)C2(C(=O)Nc3c(C)cccc3C)CCCCC2)c1
CCOC(=O)C1(Cc2cccc(OC)c2)CCN(Cc2csc(C(C)=O)c2)CC1
COc1ccc([C@H]2CC(=O)C=C(c3ccc(OC(F)(F)F)cc3)C2)cc1OC
O=S(=O)(NCCCN1CCOCC1)c1ccc(F)c(Cl)c1
O=C1c2ccccc2C2=Nc3ccccc3SC(c3ccccc3F)C12 (centres undefined)
CCOC(=O)C1CCN(C(=O)C2CCN(S(=O)(=O)CC)CC2)CC1
Cc1ccc(S(=O)(=O)NC(C)C(=O)NCc2ccc(Cl)cc2)cc1 (centres undefined)
Cc1cccc(-[n+]2c(-c3cccc(Br)c3)[nH]c3nc4ccccc4nc32)c1
N=C1C(=O)OCC1c1ccccc1NC(=O)CN1CCCCC1 (centres undefined)
Cc1ccc(N(C(=O)CNC(=O)c2ccco2)C(C(=O)NC2CCCC2)c2ccncc2)cc1 (centres undefined)
COc1cc(/C=C/C(=O)N2c3ccccc3Sc3ccc(C(F)(F)F)cc32)cc(OC)c1OC
CC(=O)C1=C(C)NC2=C(C(=O)CC(C)(C)C2)C1C (centres undefined)
CC(C)CN(C(=O)c1cccc(S(=O)(=O)N2CCCCC2)c1)C1CCS(=O)(=O)C1 (centres undefined)
CC1CCN(c2ccc(S(=O)(=O)Nc3cc(C(=O)O)cc(C(=O)O)c3)cc2[N+](=O)[O-])CC1
O=C1N[C@H](Cc2c[nH]c3ccccc23)COC(=O)[C@H](Cc2ccc(F)cc2)C/C=C\C[C@H]1CC(=O)N(CCO)Cc1ccccc1
CCOc1ncccc1C(=O)OCC(=O)Nc1cccc(S(=O)(=O)N2CCCCCC2)c1
CC(=O)N1c2ccc(S(=O)(=O)N(C)CC(=O)N(C)Cc3ccccc3)cc2CC1C (centres undefined)
Cc1c(C(C)CCCO)oc(=O)c2c1Oc1c(C)c(C(C)C[C@@H](C)O)oc(=O)c1C2 (some centres undefined)
COc1ccc2c(C)c(CCC(=O)NC3CC3)c(=O)oc2c1C
COc1ccc(C(=O)N(C)CC(O)c2ccccc2)cc1OC1CCN(C(C)=O)CC1 (centres undefined)
Cc1ccc2nc(SCC(=O)Nc3cccc4ccccc34)nc(=O)n2c1
CSCCC(=O)N1CCCC(CNC(=O)c2ccccc2Cl)C1 (centres undefined)
CCOC(=O)C1=CN(Cc2ccc(Br)cc2)S(=O)(=O)N(C)C1C (centres undefined)
CCOC(=O)c1cc(S(=O)(=O)NCCc2ccc(OC)c(OC)c2)cn1C
O=C(O)CSCC(=O)Nc1ccc(C(F)(F)F)cc1
CCOC(=O)c1c(C2CC2)csc1NC(=O)CSCc1c(C)noc1C
CCCn1c(C)cc(C(=O)COC(=O)c2c(C)nn(-c3ccccc3)c2C)c1C
COC(=O)[C@@H]1C[C@@]2(O)[C@H](O)[C@H](O)[C@H](O)C[C@H]2N1Cc1ccc(C)s1
Cc1ccc(C(=O)NCC(=O)NCc2cc(=O)n(C)c(=O)n2C)cc1
COc1ccc(Cl)cc1C=CC=NNC(=O)c1ccncc1
CSc1nnc(-c2ccc(C(F)(F)F)cn2)o1
COC(=O)c1ccc(CN2CCCC(C(=O)Nc3cccc(-n4cnnn4)c3)C2)cc1 (centres undefined)
Nc1ccccc1C(=O)NC1CCCCNC1=O (centres undefined)
COc1nc(OC)nc(N(C)CCO)n1
Cn1c(=O)c2c(n(Cc3ccccc3)c1=O)NC(=O)C2CC(=O)N1CCc2ccccc2C1 (centres undefined)
O=S(=O)(c1ccc(F)cc1)N1CCN(C(=S)NCc2ccco2)CC1
Cc1ccc(N(C(=O)c2snc(C(N)=O)c2N)C(C(=O)NCC2CCCO2)c2c[nH]c3ccccc23)cc1 (centres undefined)
CSCCC(NC(=O)c1ccccc1)C(=O)N1CCN(Cc2ccc(Cl)cc2)CC1 (centres undefined)
S=c1[nH]nc(Nc2ccccc2)s1
Cc1cccc(C(=O)O)c1[N+](=O)[O-]
COC(=O)c1ccc(C2NC(=O)NC(C)=C2C(=O)N(C)C)cc1 (centres undefined)
COCC(=O)N(C)[C@H]1C[C@H]2c3cc(Oc4ccccc4C)ccc3CCN2C(=O)[C@H]1[C@H](C)O
COc1ccc2c(c1)C(NS(=O)(=O)OCC(Cl)(Cl)Cl)CCC2 (centres undefined)
O=C(N/N=C/c1cccc2cccnc12)[C@H]1C[C@@H]1c1ccccc1
CS(=O)(=O)N(Cc1ccccc1Cl)c1ccc(C(=O)NCc2cccnc2)cc1
Cc1cccc(OCC(=O)OCC(=O)Nc2ccc(Cl)cn2)c1
C=CCN1C(=O)c2ccc(C(=O)N3CCC(C(=O)OCC)CC3)cc2C1=O
Cc1ccc(S(=O)(=O)NC(=O)c2cccc(C)c2)cc1
O=C1/C(=C/c2ccc(F)cc2)SC(=S)N1NS(=O)(=O)c1ccccc1
Cc1c(C)c2c(OCC(=O)N[C@@H](C(=O)O)c3ccccc3)cc3c(c2oc1=O)CCC(C)(C)O3
O=C(c1ccc(F)cc1)N1CCC(C(=O)N2CCN(S(=O)(=O)c3ccccc3Br)CC2)CC1
CSCCC(NS(=O)(=O)c1ccc2c(c1)oc(=O)n2C)C(=O)NC1CCCc2ccccc21 (centres undefined)
COc1cccc(NC(=O)CSc2nnc(Cc3ccc(OC)c(OC)c3)o2)c1
COCc1c(C(=O)N/N=C(\C)c2ccncc2)nnn1-c1nonc1N
COC(=O)C1=C(C)N(C)C(C)=C(C(=O)OC)C1c1cccc(Br)c1
CC1C(=O)N2CCCc3cc(S(=O)(=O)NCc4ccc(F)cc4)cc1c32 (centres undefined)
CCCn1nnc(NC(=O)COc2ccc(CC)cc2)n1
CC[C@@]12C(=O)N(c3ccccc3)C(=O)N1[C@H](c1ccc(Br)cc1)[C@@H]1C(=O)N(C(C)(C)C)C(=O)[C@@H]12

— PubChem BioAssay AID504937 (National Center for Advancing Translational Sciences (NCATS), 2011)
